These results are taken from PubChem BioAssay (NCATS).

Test [1] deals with Lysosomal acid glucosylceramidase (Homo sapiens) (UniProt P04062). Put plainly: Glucocerebrosidase-p2 (AID 348; in the data active = potency below about 10 µM; also: potency is read from the fitted curve at half-maximal effect). The note with it: purified GBA, blue fluorogenic substrate, 40 min. A digest of the protocol: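 Compounds titrated from 0.6 nM upwards against 0.2 nM enzyme in pH 5.9 citric acid/KH2PO4, taurocholate, tween-20; blue fluorogenic substrate 80 uM, 40 min room temperature, stopped and read Ex 365/Em 440 for AC50.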

A short description of test [2]: AP1 Signaling Pathway (AID 357).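 Also: ME-180 reporter cells stimulated with EGF at its EC50 level; % is scaled to controls: 0 for no effect and ±100 for the full control effect.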 The note with it: ME-180 AP-1-bla reporter, EGF-induced, beta-lactamase ratio, 5 h; at 7.69 µM (top of the series) unless noted. A digest of the protocol:
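Titration-series screen for positive or negative modulators of EC50 EGF-induced signaling in ME-180 cells carrying an AP-1-driven beta-lactamase reporter. After 5 hours at 37 degrees Celsius, CCF4 460nm/530nm emission ratio gave %Activity; AC50 values derived.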

Test [3] addresses Cytochrome P450 1A2 (Homo sapiens) (UniProt P05177). Put plainly: p450-cyp1a2 (AID 410; calls by dose curve; also: potency is read from the fitted curve at half-maximal effect;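 as to activity change, negative = inhibition: -100% = full effect of reference inhibitor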). The note with it: recombinant CYP1A2, luciferin-ME demethylation, luminescence; series mostly up to 57 µM. A digest of the protocol:
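Inhibition was calculated relative to 57 uM furafylline (full inhibition). The reaction used human CYP1A2 at 20nM with Luciferin-ME at its Km, 100uM, driven by an NADPH-regenerating system for 60 min at room temperature.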

A short description of test [4]: NFAT Signaling Pathway (AID 444).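 Also: carbachol stimulus at about its EC50 of 1 µM final; % is scaled to controls: 0 for no effect and ±100 for the full control effect.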 The note with it: Jurkat NFAT-bla M1, carbachol, beta-lactamase ratio, 5 h; at 7.69 µM (top of the series) unless noted. A digest of the protocol:
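Jurkat cells with NFAT-driven β-lactamase reporter and co-expressed M1 receptor, stimulated with carbachol (final 1 uM, ~EC50), compound titration, 5 h at 37 °C. CCF4 loaded 1 h at RT; 460/530 nm ratio gave %activity and AC50.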

Test [5] in a line: Stat Signaling Pathway (AID 446).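 Also: ME-180 cervical cancer cells given 40 pM IL-6 alongside compound; SIE-controlled beta-lactamase reporter measured as 460/530 nm FRET emission ratio; % is scaled to controls: 0 for no effect and ±100 for the full control effect.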 The note with it: ME-180 (cervical carcinoma) SIE beta-lactamase reporter, IL-6 stimulated, 5 h; at 7.69 µM (top of the series) unless noted. The method, boiled down:
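ME-180 SIE-bla cells; overnight plating; cpd + IL-6 40 pM, 5 h, 37 C; LiveBLAzer 2.5 h RT; 460/530 nm emission ratio. Normalized to 300 pM IL-6 and 125 nM JAK inhibitor controls.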

Test [6] addresses Glucocorticoid receptor (Homo sapiens) (UniProt P04150). Put plainly: GR-EFC Redistribution (AID 451; calls by dose curve; also: potency is read from the fitted curve at half-maximal effect). The note with it: CHO-K1 GR-EFC translocation, beta-gal luminescence, 2 h. The method, boiled down: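 CHO-K1 cells expressing nuclear EA and GR-ED fragments of b-gal; compounds titrated up to 46 uM final, 2 h at 37 C. GR nuclear translocation read as complemented b-gal luminescence after 1 h RT detection.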

The target of test [7] is Mitogen-activated protein kinase 10 (Mus musculus) (UniProt Q61831). Nature of the test: JNK3 AlphaScreen Assay (AID 530).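 Also: kinase came from lysate of stimulated human HepG2 cells; signal reports phosphorylation of biotinylated GST-cJun 1-79 at Ser73 with 10 µM ATP; % is scaled to controls: 0 for no effect and ±100 for the full control effect.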 The note with it: JNK3 lysate, c-Jun phosphorylation; series mostly up to 57.1 µM. A digest of the protocol:
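qHTS format: compounds tested as titrations against IL-1beta/TNF-alpha-activated HepG2 lysate JNK3 with biotin-GST-cJun substrate and 10 uM ATP at room temperature. Loss of anti-phospho-cJun AlphaScreen signal indicates inhibition.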
(In general: Bead proximity is the source of the signal in Alpha formats.)

For test [8], the target named is 3',5'-cyclic-AMP phosphodiesterase 4B (Homo sapiens) (UniProt Q07343). Nature of the test: qHTS Assay for Inhibitors of PDE-IV (AID 607; active = well fitted activation curve with a large enough effect in the main read-out, with a control signal flat, not every such curve was filed as active; also: % of control where 0% means no effect). The note with it: HEK293 ACTOne CNG channel cells, membrane potential fluorescence; series mostly up to 22.9 µM. A digest of the protocol: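 ACTOne HEK293 cells carry a modified cAMP-gated CNG channel and express endogenous PDE4; plated 1000 cells/well, compounds up to 22.9 uM final. Membrane-potential dye fluorescence (ex 535/em 590) was read; parental cells received 10 uM forskolin + 100 uM RO 20-1724.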
(In general: Quantitative high-throughput screening tests each substance at several concentrations.)

Test [9] is described as follows: qHTS Assay for Lipid Storage Modulators (AID 1519; calls by dose curve). The note with it: Drosophila S3 cells, BODIPY lipid droplet/cell ratio, laser cytometry, cells loaded with oleic acid; for activity change, negative = inhibition: at 57.5 µM (top of the series). A digest of the protocol: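 Cells seeded at 5,000 per well were treated with compounds over a concentration series and loaded with oleic acid (400 uM, as added). Lipid droplet fluorescence (488 nm excitation, 500-530 nm channel) was read by laser-scanning cytometry and normalized to 20 uM Triacsin C.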

Test [10] is described as follows: Primary qHTS for small molecule stabilizers of the endoplasmic reticulum resident proteome: Secreted ER Calcium Modulated Protein (SERCaMP) assay (AID 1508630; active = well fitted inhibition curve with a large enough effect; also: % is scaled to controls: 0 for no effect and ±100 for the full control effect). The note with it: SH-SY5Y GLuc-SERCaMP (Gaussia luciferase released on ER calcium loss) secretion, thapsigargin, luminescence; series mostly up to 38.4 µM. The method, boiled down:
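GLuc-SERCaMP-expressing SH-SY5Y cells, pretreated 16 h with compound, are challenged with thapsigargin to empty ER calcium stores; after 4 h, coelenterazine is added directly to the medium and luminescence is imaged.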

Setting [11] is: measured here: cell count channel max response.
Setting [12] is: measured here: lipid channel max response.

Molecules are shown by their SMILES. Records with an inconclusive call do not appear. Calls of active or inactive are those of the source. Unless noted, calls follow the shape of the dose curve; as a rule, active = well fitted curve in either direction with a large enough effect (not every such curve was filed as active); inconclusive = small, poorly fitted or top-dose-only effect, or another doubt; inactive = flat fitted curve, though single readings scatter.

Sequence of 3',5'-cyclic-AMP phosphodiesterase 4B (Homo sapiens) (Q07343 whole entry, looked up): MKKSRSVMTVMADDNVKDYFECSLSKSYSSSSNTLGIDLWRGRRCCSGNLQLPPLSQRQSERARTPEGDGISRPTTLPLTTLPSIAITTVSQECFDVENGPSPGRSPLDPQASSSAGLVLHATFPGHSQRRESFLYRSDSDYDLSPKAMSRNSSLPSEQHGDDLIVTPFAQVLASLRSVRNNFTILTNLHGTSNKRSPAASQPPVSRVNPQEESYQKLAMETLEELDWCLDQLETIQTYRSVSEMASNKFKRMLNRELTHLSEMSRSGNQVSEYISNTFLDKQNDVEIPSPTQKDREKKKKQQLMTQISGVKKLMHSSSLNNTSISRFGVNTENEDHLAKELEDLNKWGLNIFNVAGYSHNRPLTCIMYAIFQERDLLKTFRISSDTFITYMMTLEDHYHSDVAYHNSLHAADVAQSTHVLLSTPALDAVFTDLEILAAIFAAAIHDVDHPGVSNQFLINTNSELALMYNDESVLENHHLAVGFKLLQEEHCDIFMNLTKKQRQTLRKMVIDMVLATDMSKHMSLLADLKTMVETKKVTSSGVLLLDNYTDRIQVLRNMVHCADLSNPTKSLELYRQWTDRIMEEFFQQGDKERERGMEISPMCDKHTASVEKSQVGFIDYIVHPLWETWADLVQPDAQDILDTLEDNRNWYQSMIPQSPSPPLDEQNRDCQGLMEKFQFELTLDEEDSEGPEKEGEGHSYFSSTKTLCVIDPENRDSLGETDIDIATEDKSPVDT
Sequence of Lysosomal acid glucosylceramidase (Homo sapiens) (P04062 whole entry, looked up): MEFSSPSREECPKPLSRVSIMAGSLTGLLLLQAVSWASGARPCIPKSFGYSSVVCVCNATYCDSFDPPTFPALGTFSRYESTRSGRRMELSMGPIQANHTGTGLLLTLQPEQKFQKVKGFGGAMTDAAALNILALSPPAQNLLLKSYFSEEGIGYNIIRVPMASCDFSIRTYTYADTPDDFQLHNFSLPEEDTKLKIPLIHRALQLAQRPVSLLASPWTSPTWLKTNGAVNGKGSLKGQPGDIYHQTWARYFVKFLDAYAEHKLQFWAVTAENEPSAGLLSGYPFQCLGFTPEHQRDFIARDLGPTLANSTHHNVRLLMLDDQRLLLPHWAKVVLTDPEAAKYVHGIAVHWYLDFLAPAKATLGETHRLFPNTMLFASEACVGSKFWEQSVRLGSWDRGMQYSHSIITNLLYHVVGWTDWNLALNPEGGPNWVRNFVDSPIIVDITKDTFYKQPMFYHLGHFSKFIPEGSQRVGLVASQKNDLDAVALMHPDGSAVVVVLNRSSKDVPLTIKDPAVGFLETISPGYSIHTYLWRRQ
Sequence of Glucocorticoid receptor (Homo sapiens) (P04150 whole entry, looked up, the tested form may be a part): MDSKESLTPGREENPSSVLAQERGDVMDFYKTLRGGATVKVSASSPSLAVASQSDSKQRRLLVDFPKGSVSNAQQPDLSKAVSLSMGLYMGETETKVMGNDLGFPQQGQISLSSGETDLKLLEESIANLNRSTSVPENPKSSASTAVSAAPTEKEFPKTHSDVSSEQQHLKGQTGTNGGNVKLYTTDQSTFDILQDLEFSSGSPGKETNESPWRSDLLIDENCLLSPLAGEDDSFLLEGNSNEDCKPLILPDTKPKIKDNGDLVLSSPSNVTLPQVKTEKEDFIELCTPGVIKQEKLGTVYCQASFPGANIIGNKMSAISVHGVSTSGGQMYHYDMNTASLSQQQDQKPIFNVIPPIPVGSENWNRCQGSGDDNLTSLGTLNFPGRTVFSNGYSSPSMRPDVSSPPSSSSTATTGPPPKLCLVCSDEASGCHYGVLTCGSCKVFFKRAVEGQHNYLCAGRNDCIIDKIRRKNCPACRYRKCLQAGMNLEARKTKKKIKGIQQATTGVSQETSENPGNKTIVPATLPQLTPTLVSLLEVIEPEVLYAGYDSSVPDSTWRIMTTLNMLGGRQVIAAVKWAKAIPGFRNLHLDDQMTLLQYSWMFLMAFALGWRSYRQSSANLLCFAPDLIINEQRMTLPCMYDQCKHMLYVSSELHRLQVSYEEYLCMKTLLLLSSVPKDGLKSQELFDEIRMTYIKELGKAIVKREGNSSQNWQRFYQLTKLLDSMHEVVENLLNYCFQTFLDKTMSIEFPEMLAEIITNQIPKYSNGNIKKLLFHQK
Sequence of Cytochrome P450 1A2 (Homo sapiens) (P05177 whole entry, looked up): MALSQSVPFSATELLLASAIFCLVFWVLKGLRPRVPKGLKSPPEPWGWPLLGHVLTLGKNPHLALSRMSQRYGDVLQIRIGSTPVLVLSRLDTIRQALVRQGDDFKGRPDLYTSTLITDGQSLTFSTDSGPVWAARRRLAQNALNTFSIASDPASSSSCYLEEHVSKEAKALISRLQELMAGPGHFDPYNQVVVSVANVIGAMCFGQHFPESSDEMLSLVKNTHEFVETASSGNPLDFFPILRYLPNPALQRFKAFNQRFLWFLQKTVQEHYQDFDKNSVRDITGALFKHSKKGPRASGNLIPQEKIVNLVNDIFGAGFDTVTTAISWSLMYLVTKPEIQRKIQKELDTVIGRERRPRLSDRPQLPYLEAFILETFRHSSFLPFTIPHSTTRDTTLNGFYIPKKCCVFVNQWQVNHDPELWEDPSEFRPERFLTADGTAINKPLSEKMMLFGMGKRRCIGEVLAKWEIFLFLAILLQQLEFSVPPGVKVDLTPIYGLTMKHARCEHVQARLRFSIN

For `CS(=O)(=O)N1CCC2(CCN(C(=O)Nc3cccc(F)c3)CC2)CC1`, the Potency was > 11.4 µM (inactive) in test [1] and > 46 µM (inactive) in test [6]. For the same molecule, the activity change, negative = inhibition in test [2] was -2.81% (inactive); in test [4], 8.92% (inactive); in [9] it was 4.55% (inactive). Also, the Potency entry in test [3], in test [8] and in test [10] was “inactive” in each case. For the same molecule, the activity, negative = inhibition in test [5] was -6.54% (inactive). Besides, the call in test [7] was inactive. Moreover, the max response came out at 4.7% in [9] (setting [11]) and 11.5% in [9] (setting [12]).

On to `COC(=O)N1CCC2(CCN(Cc3cc(C(F)(F)F)cc(C(F)(F)F)c3)CC2)CC1`, for which the Potency in test [1] was > 11.4 µM (inactive); in test [6], > 46 µM (inactive). Besides, the results for the activity change, negative = inhibition in test [2], in test [4] and in [9] were -23.4% (inactive), -22.9% (inactive) and 2.7% (inactive), respectively. For the same molecule, the Potency entry in [3] and in [10] was “inactive” each time. The activity, negative = inhibition in test [5] was 0.155% (inactive). Further, the molecule was classed as inactive in test [7]. Further, the max response was -2.08% in [9] (setting [11]) and 2.77% in test [9] (setting [12]).

`O=C(c1ccncc1)N1CCC2(CC1)CN(c1ncccn1)C2`: the results for the Potency in test [1], in [3] and in test [6] were > 11.4 µM (inactive), 6.31 µM (active) and > 46 µM (inactive), respectively. For the same molecule, the values for the activity change, negative = inhibition in test [2], in test [4] and in test [9] were 7.49% (inactive), 6.22% (inactive) and 0.437% (inactive), respectively. For the same molecule, the activity, negative = inhibition in [5] is -10.2% (inactive). The molecule was called inactive in [7]. The Potency result in test [8] and in test [10] was “inactive” throughout. For the same molecule, the max response in test [9] (setting [11]) was 22.4%; in test [9] (setting [12]) it was 23.6%.

Regarding `COC(=O)N1CCC2(CC1)CN(c1cccc(-c3ccccc3)c1)C2`, the Potency was > 11.4 µM (inactive) in test [1] and > 46 µM (inactive) in test [6]. Besides, the results for the activity change, negative = inhibition in test [2], in test [4] and in test [9] were -12.5% (inactive), -3.27% (inactive) and 4.36% (inactive), respectively. Also, the Potency result in [3], in test [8] and in test [10] was “inactive” each time. The activity, negative = inhibition in [5] was 4.85% (inactive). Further, in [7], the call was inactive. Besides, the results for the max response in test [9] (setting [11]) and in [9] (setting [12]) were 23.2% and 29.4%, respectively.

As to `CC(C)NC(=O)N1CC[C@@]2(CCCN(S(C)(=O)=O)C2)C1`, the Potency in test [1] was > 11.4 µM (inactive); in [6], > 46 µM (inactive). The activity change, negative = inhibition in [2] was -5.61% (inactive); in test [4], 0.961% (inactive); in [9], 0.109% (inactive). Further, the Potency entry in [3] and in [10] was “inactive” in each case. Also, the activity, negative = inhibition in test [5] was -2.56% (inactive). Further, the molecule was classed as inactive in test [7]. In addition, the max response was determined as 4.25% in test [9] (setting [11]) and 3.89% in test [9] (setting [12]).

For the molecule `CC(=O)N1CCC2(CCN(Cc3nccs3)CC2)CC1`, the Potency in [1] is > 11.4 µM (inactive); in test [6], > 46 µM (inactive). The activity change, negative = inhibition in test [2] was 3.58% (inactive); in test [4], -2.08% (inactive); in test [9] it was -0.294% (inactive). In addition, the Potency result in test [3], in test [8] and in test [10] was “inactive” in each case. Also, the activity, negative = inhibition in test [5] is 17% (inactive). The molecule was called inactive in test [7]. Moreover, the figures for the max response in [9] (setting [11]) and in test [9] (setting [12]) were 3.24% and 5.77%, respectively.

In the case of `Cc1noc(C)c1C(=O)N1CCC2(CC1)CN(c1ccccc1)C2`, the Potency in test [1] is > 11.4 µM (inactive); in [6], > 46 µM (inactive). Besides, the activity change, negative = inhibition in test [2] was -19.3% (inactive); in test [4] it was 3.6% (inactive); in [9], 4.6% (inactive). The Potency entry in test [3], in test [8] and in test [10] was “inactive” throughout. Besides, the activity, negative = inhibition in test [5] was -19% (inactive). For the same molecule, in [7], the result was inactive. Also, the max response in test [9] (setting [11]) is -4.97%; in test [9] (setting [12]) it was 1.75%.
